In PubChem BioAssay AID1159580 (chemical genetic matrix, 2015):
Several values for one entry are separate records, joined by “and”; a condition that tells them apart may be missing. Equal values may be shown once. About 2,000 (36%) of roughly 5,500 compounds were called active. Not shown: some 18% with an inconclusive outcome. Rule as the data show it: active = normalized growth mostly below about 0.91 (no sharp cut-off); inconclusive = no clear call, values can overlap the other calls; inactive = mostly above about 0.92. The list shows a part of the results.

Test: chemical genetic growth profiling, strain panel (AID 1159580);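 also: tested at 20 µM; growth read once vehicle control cultures reached saturation at 30 °C; 1 = growth at the plate median or of vehicle wells; lower values mean less growth of the strain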
Details: S. cerevisiae deletion strains, growth OD
[1] = locus YGR078C, strain PAC10, stronger effect = lower value
[2] = locus YMR263W, strain SAP30, stronger effect = lower value
[3] = locus YMR307W, strain GAS1, stronger effect = lower value
[4] = locus YNL322C, strain KRE1, stronger effect = lower value

Measured: normalized growth

COc1ccc(/C=C/c2cc(O)cc(O)c2)cc1
0.863 (active) and 1.04 (inactive): locus YHR030C, strain SLT2, stronger effect = lower value
inactive: locus YAL021C, strain ccr4, stronger effect = lower value 0.984 | locus YAL026C, strain drs2, stronger effect = lower value 1.01 | locus YAL030W, strain snc1, stronger effect = lower value 1.01 | locus YBL061C, strain skt5, stronger effect = lower value 1.01 | locus YBR009C, strain hhf1, stronger effect = lower value 1 | locus YBR021W, strain FUR4, stronger effect = lower value 0.949 | locus YBR023C, strain chs3, stronger effect = lower value 1 | locus YBR171W, strain sec66, stronger effect = lower value 1.02 | locus YBR229C, strain ROT2, stronger effect = lower value 0.978 | locus YBR231C, strain swc5, stronger effect = lower value 1 | locus YBR279W, strain paf1, stronger effect = lower value 1 | locus YCL011C, strain gbp2, stronger effect = lower value 0.991 | locus YCL016C, strain dcc1, stronger effect = lower value 1 | locus YCL029C, strain bik1, stronger effect = lower value 0.931 | locus YCL061C, strain MRC1, stronger effect = lower value 0.999 | locus YCL069W, strain vba3, stronger effect = lower value 1.01 | locus YCR088W, strain abp1, stronger effect = lower value 1 | locus YDL005C, strain med2, stronger effect = lower value 1.01 | locus YDL035C, strain GPR1, stronger effect = lower value 0.868 | locus YDL040C, strain nat1, stronger effect = lower value 1.01 | locus YDL101C, strain DUN1, stronger effect = lower value 0.949 | locus YDL134C, strain PPH21, stronger effect = lower value 0.895 | locus YDL185W, strain tfp1, stronger effect = lower value 0.976 | locus YDR001C, strain nth1, stronger effect = lower value 1.01 | locus YDR069C, strain doa4, stronger effect = lower value 1.02 | locus YDR137W, strain rgp1, stronger effect = lower value 1.02 | locus YDR159W, strain sac3, stronger effect = lower value 1.01 | locus YDR162C, strain NBP2, stronger effect = lower value 0.866 | locus YDR195W, strain ref2 1.06 | locus YDR297W, strain sur2, stronger effect = lower value 1 | locus YDR318W, strain mcm21, stronger effect = lower value 0.919 | locus YDR334W, strain swr1, stronger effect = lower value 1.02 | locus YDR335W, strain msn5, stronger effect = lower value 0.999 | locus YDR388W, stronger effect = lower value 0.962 | locus YDR392W, strain spt3, stronger effect = lower value 0.982 | locus YEL003W, strain gim4, stronger effect = lower value 1.01 | locus YEL037C, strain rad23, stronger effect = lower value 1.01 | locus YEL061C, strain CIN8 (second series), stronger effect = lower value 1.01 | locus YER015W, strain faa2, stronger effect = lower value 0.998 | locus YER016W, strain bim1, stronger effect = lower value 1.01 | locus YER110C, stronger effect = lower value 0.956 | locus YER111C, strain swi4, stronger effect = lower value 1.01 | locus YER155C, strain BEM2 (second series), stronger effect = lower value 1 | locus YER155C, strain BEM2, stronger effect = lower value 0.945 | locus YFR010W, strain ubp6, stronger effect = lower value 1.01 | locus YGL078C, strain dbp3, stronger effect = lower value 0.946 | locus YGL167C, strain pmr1, stronger effect = lower value 1.01 | locus YGL173C, strain kem1, stronger effect = lower value 1.02 | locus YGL227W, strain vid30, stronger effect = lower value 1.01 | locus YGL240W, strain doc1, stronger effect = lower value 1 | locus YGL248W, strain PDE1, stronger effect = lower value 0.907 | locus YGL253W, strain hxk2, stronger effect = lower value 1.01 | locus YHR013C, strain ard1, stronger effect = lower value 1 | locus YHR027C, strain rpn1, stronger effect = lower value 0.998 | locus YHR079C, strain IRE1 (second series), stronger effect = lower value 0.974 | locus YHR079C, strain IRE1, stronger effect = lower value 1.01 | locus YHR094C, strain hxt1, stronger effect = lower value 0.96 | locus YHR142W, strain chs7, stronger effect = lower value 0.99 | locus YIL073C, strain SPO22, stronger effect = lower value 0.896 | locus YIL125W, strain kgd1, stronger effect = lower value 0.955 | locus YIR030C, strain dcg1, stronger effect = lower value 0.957 | locus YJL092W, strain hpr5, stronger effect = lower value 1.01 | locus YJL095W, strain BCK1 (second series), stronger effect = lower value 1.01 | locus YJL115W, strain asf1, stronger effect = lower value 1.01 | locus YJL129C, strain trk1, stronger effect = lower value 0.986 | locus YJL134W, strain LCB3, stronger effect = lower value 0.983 | locus YJL154C, strain vps35, stronger effect = lower value 1.01 | locus YJL164C, strain tpk1, stronger effect = lower value 0.986 | locus YJL166W, strain qcr8, stronger effect = lower value 1 | locus YJL168C, strain set2, stronger effect = lower value 0.969 | locus YJL187C, strain SWE1 (second series), stronger effect = lower value 0.89 | locus YJL187C, strain SWE1, stronger effect = lower value 0.997 | locus YJR066W, strain TOR1, stronger effect = lower value 0.995 | locus YKL068W, stronger effect = lower value 0.982 | locus YKL085W, strain MDH1 (second series), stronger effect = lower value 0.946 | locus YKL085W, strain MDH1, stronger effect = lower value 0.946 | locus YKL160W, strain elf1, stronger effect = lower value 0.996 | locus YKR026C, strain gcn3, stronger effect = lower value 1 | locus YKR091W, strain srl3, stronger effect = lower value 1 | locus YLL001W, strain dnm1, stronger effect = lower value 0.997 | locus YLL026W, stronger effect = lower value 1.01 | locus YLL041C, strain sdh2, stronger effect = lower value 1.01 | locus YLR027C, strain aat2, stronger effect = lower value 1 | locus YLR039C, strain RIC1, stronger effect = lower value 0.815 | locus YLR058C, strain SHM2, stronger effect = lower value 0.931 | locus YLR102C, strain apc9, stronger effect = lower value 0.966 | locus YLR113W, strain HOG1, stronger effect = lower value 0.966 | locus YLR221C, strain rsa3, stronger effect = lower value 0.999 | locus YLR258W, strain gsy2, stronger effect = lower value 0.996 | locus YLR262C, strain YPT6 (second series), stronger effect = lower value 0.991 | locus YLR262C, strain YPT6, stronger effect = lower value 0.686 | locus YLR320W, strain mms22, stronger effect = lower value 0.991 | locus YLR342W, strain FKS1, stronger effect = lower value 1 | locus YLR357W, strain rsc2, stronger effect = lower value 0.95 | locus YLR370C, strain arc18, stronger effect = lower value 1.01 | locus YLR384C, strain iki3, stronger effect = lower value 1.01 | locus YML016C, strain PPZ1, stronger effect = lower value 0.964 | locus YML120C, strain ndi1, stronger effect = lower value 0.997 | locus YML124C, strain tub3, stronger effect = lower value 0.972 | locus YMR058W, strain fet3, stronger effect = lower value 1 | locus YMR078C, strain ctf18, stronger effect = lower value 0.967 | locus YMR125W, strain sto1, stronger effect = lower value 1.01 | locus YMR129W, stronger effect = lower value 1.01 | locus YMR205C, strain PFK2, stronger effect = lower value 0.995 | locus YMR231W, strain pep5, stronger effect = lower value 0.992 | [3] 0.663 | locus YNL067W, strain RPL9B, stronger effect = lower value 0.908 | locus YNL071W, strain lat1, stronger effect = lower value 1 | locus YNL153C, strain GIM3, stronger effect = lower value 0.931 | locus YNL183C, strain NPR1, stronger effect = lower value 0.977 | locus YNL209W, strain ssb2, stronger effect = lower value 1.01 | locus YNL248C, strain rpa49, stronger effect = lower value 0.999 | locus YNL250W, strain rad50, stronger effect = lower value 0.961 | locus YNL271C, strain bni1, stronger effect = lower value 0.945 | locus YNL298W, strain CLA4, stronger effect = lower value 0.928 | locus YNL322C, strain KRE1 (second series), stronger effect = lower value 1.01 | [4] 0.945 | locus YNR049C, strain mso1, stronger effect = lower value 1.02 | locus YOL012C, strain htz1 0.771 | locus YOR001W, strain rrp6, stronger effect = lower value 1 | locus YOR061W, strain CKA2, stronger effect = lower value 0.941 | locus YOR069W, strain VPS5, stronger effect = lower value 0.927 | locus YOR070C, strain gyp1, stronger effect = lower value 1 | locus YOR080W, strain dia2, stronger effect = lower value 1 | locus YOR083W, strain WHI5, stronger effect = lower value 0.994 | locus YOR106W, strain vam3, stronger effect = lower value 0.956 | locus YOR136W, strain idh2, stronger effect = lower value 0.936 | locus YOR231W, strain MKK1, stronger effect = lower value 0.991 | locus YOR265W, strain rbl2, stronger effect = lower value 1.02 | locus YOR270C, strain vph1, stronger effect = lower value 0.998 | locus YOR290C, strain snf2, stronger effect = lower value 0.995 | locus YOR316C, strain cot1, stronger effect = lower value 0.961 | locus YPL051W, strain arl3, stronger effect = lower value 0.973 | locus YPL078C, strain atp4, stronger effect = lower value 0.998 | locus YPL106C, strain sse1, stronger effect = lower value 0.996 | locus YPL240C, strain hsp82, stronger effect = lower value 1.01 | locus YPL241C, strain CIN2, stronger effect = lower value 0.973 | locus YPL256C, strain CLN2, stronger effect = lower value 1.05 | locus YPR119W, strain clb2, stronger effect = lower value 0.964 | locus YPR141C, strain kar3, stronger effect = lower value 0.977 | locus YPR167C, strain met16, stronger effect = lower value 0.969
0.709 (active) and 0.967 (inactive): locus YJL095W, strain BCK1, stronger effect = lower value
active: locus YDL074C, strain BRE1, stronger effect = lower value 0.725 | locus YDL192W, strain arf1, stronger effect = lower value 0.729 | locus YDR101C, strain arx1, stronger effect = lower value 0.878 | locus YDR502C, strain sam2, stronger effect = lower value 0.846 | locus YEL061C, strain CIN8, stronger effect = lower value 0.864 | locus YER167W, strain BCK2, stronger effect = lower value 0.872 | locus YGL086W, strain mad1, stronger effect = lower value 0.854 | [1] 0.803 | locus YGR135W, strain pre9, stronger effect = lower value 0.86 | locus YGR252W, strain gcn5, stronger effect = lower value 0.687 | locus YHR129C, strain ARP1, stronger effect = lower value 0.857 | locus YHR200W, strain rpn10, stronger effect = lower value 0.879 | locus YIL066C, strain RNR3, stronger effect = lower value 0.841 | locus YJR043C, strain POL32, stronger effect = lower value 0.788 | locus YKL009W, strain mrt4, stronger effect = lower value 0.87 | locus YKR001C, strain vps1, stronger effect = lower value 0.608 | locus YLR268W, strain sec22, stronger effect = lower value 0.872 | locus YLR330W, strain CHS5, stronger effect = lower value 0.84 | locus YLR342W, strain FKS1 (second series), stronger effect = lower value 0.785 | locus YLR371W, strain rom2, stronger effect = lower value 0.793 | locus YLR418C, strain cdc73, stronger effect = lower value 0.583 | locus YML032C, strain rad52, stronger effect = lower value 0.886 | locus YMR223W, strain ubp8, stronger effect = lower value 0.89 | [2] 0.883 | locus YNL233W, strain BNI4, stronger effect = lower value 0.823 | locus YNL307C, strain MCK1, stronger effect = lower value 0.857 | locus YNR052C, strain pop2, stronger effect = lower value 0.914 | locus YOL147C, strain pex11, stronger effect = lower value 0.868 | locus YOR144C, strain elg1, stronger effect = lower value 0.932 | locus YOR184W, strain ser1, stronger effect = lower value 0.623 | locus YPR163C, strain tif3, stronger effect = lower value 0.842 | strain wtn01, stronger effect = lower value 0.838

Oc1cc(O)cc(/C=C/c2ccc(O)c(O)c2)c1
inactive: locus YAL040C, strain CLN3, stronger effect = lower value 1.01 | locus YCL061C, strain MRC1 (second series), stronger effect = lower value 0.992 | locus YDR363W, strain ESC2, stronger effect = lower value 0.955 | [2] 1.01 | [3] 0.979 | locus YNL197C, strain WHI3, stronger effect = lower value 1 | [4] 0.989 | locus YOR083W, strain WHI5 (second series), stronger effect = lower value 0.993
active: [1] 0.691 | locus YNL175C, strain NOP13, stronger effect = lower value 0.71
